Measured values taken from PubChem BioAssay AID540364 (The Scripps Research Institute Molecular Screening Center, 2011).
Screen size: about 360,000 compounds; about 2,000 (0.56%) were called active.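 How the source made its calls: active means activation above the average of all compounds screened plus 3 SD, cutoff fixed separately per campaign (cut at about 7.5% in these data); inactive means the rest.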 Many of the other results were omitted from the sample, so actives are more common in it than they were.

test: GAA850 frataxin promoter reporter upregulation – cell-based, luciferase luminescence, HEK293 lucGAA850, primary screen (AID 540364); conditions: HEK293 lucGAA850 FXN promoter luciferase reporter, 24 h; at 6 µM; stronger effect = higher value; percent of 10 µM SAHA response;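 further: 0% = DMSO wells and 100% = 10 µM SAHA wells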

Row | SMILES | activation
1 | O=C1C=C(c2ccnc3cc(Cl)ccc23)C[C@@H](c2ccc3c(c2)OCO3)C1 | -1.07% (inactive)
2 | CCOC(=O)C1CCN(C(=O)Cn2nc(C)c3c(C)n(-c4ccccc4)nc3c2=O)CC1 | -0.2% (inactive)
3 | CC(C)(C)c1ccc(C(=O)NNC(=O)Cc2ccccc2)cc1 | 3.03% (inactive)
4 | CN(C(=O)c1ccccc1)c1nccnc1C#N | 1.95% (inactive)
5 | O=C1CSC2=NCN(c3ccccc3)CN12 | 1.46% (inactive)
6 | CC(=O)CCS(=O)(=O)c1ccc(C)c(C)c1 | 0.08% (inactive)
7 | CCOc1ccc(N2C(=O)/C(=C/c3ccc(C)o3)N(C)C2=S)cc1 | 4.15% (inactive)
8 | Oc1ccccc1-c1cc(-c2ccc(Cl)cc2)n[nH]1 | 8.31% (active)
9 | Cc1ccc2c(c1)N(CC(=O)NCC1CCCO1)C(=O)CO2 (centres undefined) | 0.58% (inactive)
10 | Cc1ccc(S(=O)(=O)N(C)c2nc3ccccc3n3c(C(C)C)nnc23)cc1 | 5.84% (inactive)
11 | CCN1C(=NCCc2cccnc2)N[C@@H](c2ccccc2)[C@H](C(=O)OC)[C@H]1C | 1.66% (inactive)
12 | CCC(C)c1ccc(NC(=S)N2CCCC2)cc1 (centres undefined) | 2.31% (inactive)
13 | Oc1cccc2cc(-c3ccncc3)cnc12 | 2.66% (inactive)
14 | CCn1c(CC(=O)Nc2ccccc2C)nnc1SCC(=O)NC1=NCCS1 | -0.89% (inactive)
15 | Cc1ccn2c(-c3csc(Nc4ccc(C(=O)O)cc4)n3)c(C)nc2c1 | 1.81% (inactive)
16 | CC(C)(C)N1C(=O)[C@H]2[C@@H](c3ccc(Br)cc3)N3C(=O)N(c4cccc(Cl)c4)C(=O)[C@@]3(C)[C@H]2C1=O | 14.1% (active)
17 | CCOC(=O)C(=Cc1ccccc1)C(=O)c1ccccc1 | -4.25% (inactive)
18 | Cc1ccc(-c2c3c(=O)n(C)c(=O)n(C)c3cn2-n2cnnc2)cc1 | 10.3% (active)
19 | CCOC(=O)N1CCC(c2cc(=O)n(-c3ccccc3)[nH]2)CC1 | 1.97% (inactive)
20 | CCC(=O)NC(=Nc1nc2ccccc2s1)NC(=O)CC | 8.95% (active)
21 | CCOC(=O)C1Cn2c(nc3c(c2=O)C(C)(CC)Cc2ccccc2-3)S1 (centres undefined) | 1.17% (inactive)
22 | CCc1ccc(N(C(=O)c2csnn2)C(C(=O)NC2CCCCC2)c2cccnc2)cc1 (centres undefined) | -1.27% (inactive)
23 | COc1ccc(/C=C/C(=O)Nc2ccc(C)cc2)cc1S(=O)(=O)N1CCOCC1 | -0.63% (inactive)
24 | O=C(CC1C(=O)NCCN1C(=O)c1ccc([N+](=O)[O-])cc1)Nc1cccc(Cl)c1 (centres undefined) | 0.62% (inactive)
25 | COc1ccccc1-c1c(C#N)c(N)nc2c1CCC2 | 1.52% (inactive)
26 | Cc1cccc(C)c1N1C(=O)CN(Cc2ccccc2)C1=S | 2.98% (inactive)

Row | SMILES | activation
27 | COc1ccc(NC(=O)CC2C(=O)OCC3CCCCN32)cc1Cl (centres undefined) | 3.58% (inactive)
28 | COC(=O)[C@@]1(C)[C@H]2C(=O)N(Cc3ccccc3)C(=O)[C@H]2[C@H]2CN=C(SCC3CC3)N21 | 15.7% (active)
29 | COCOCCn1cc(CN2CCS(=O)(=O)N(Cc3ccc(-c4ccccc4)cc3)C(CC(C)C)C2=O)nn1 (centres undefined) | -0.25% (inactive)
30 | CCCN=C1N(C)C[C@@H]2[C@@H]3C(=O)N(Cc4ccccc4)C(=O)[C@@H]3[C@](C)(C(=O)OC)N12 | -0.73% (inactive)
31 | Cc1nnc(Sc2nc3c(c(=O)[nH]c(=O)n3C)n2Cc2ccccc2)s1 | 21.3% (active)
32 | Nc1ccc(C(=O)Nc2ccccc2N)cc1 | 13.5% (active)
33 | Cc1ccc(C2Nc3cccc4cccc(c34)N2)cc1 | 14.9% (active)
34 | CCOc1ccc(CCNC(=O)C2CCN(c3ccc(N4CCOCC4)nn3)CC2)cc1OCC | 2.52% (inactive)
35 | CCOC(=O)c1ccc(N=C2SC(C(=O)NC)CC(=O)N2CCc2ccccc2)cc1 (centres undefined) | 0.94% (inactive)
36 | CSc1nc2c(c(=O)[nH]1)C(c1cccc(Cl)c1Cl)CC(=O)N2 (centres undefined) | -1.23% (inactive)
37 | CCOc1cc(/C=C2\SC(N3CCCCC3)=NC2=O)ccc1O | 1.52% (inactive)
38 | CCN1C[C@@H]2[C@@H]3C(=O)N(Cc4ccccc4)C(=O)[C@@H]3[C@](Cc3ccccc3)(C(=O)OC)N2C1=NC1CCCCC1 | 0.85% (inactive)
39 | COc1ccccc1CNC(=O)C1Cc2ccccc2C(=O)O1 (centres undefined) | -0.56% (inactive)
40 | CSCCC(NC(=O)COc1ccccc1)C(=O)OCC(=O)c1cc2ccccc2o1 (centres undefined) | -0.05% (inactive)
41 | COc1ccc(C#Cc2c(-c3ccc(OC)cc3)oc3ccc(-c4ccc5c(c4)OCO5)cc23)cc1 | 0.99% (inactive)
42 | CN(C)c1ccc(NC(=S)N(CCc2ccccc2)C2CC(=O)N(c3c(Cl)cccc3Cl)C2=O)cc1 (centres undefined) | 0.24% (inactive)
43 | Oc1ccc(C2Nc3cccc4cccc(c34)N2)cc1 | 1.97% (inactive)
44 | CN(CCc1ccccn1)C(=O)CCC1CCCN(Cc2ccccc2OC(F)F)C1 (centres undefined) | 0.65% (inactive)
45 | Cc1cc(C(=O)O)c(S(C)(=O)=O)s1 | -0.08% (inactive)
46 | CC(=O)N1c2ccc(S(=O)(=O)N3CCC(C(=O)NC4CCCC(C)C4C)CC3)cc2CC1C (centres undefined) | 1.08% (inactive)
47 | COc1ccc(Nc2nc(NCc3ccco3)nc(N/N=C/c3ccccc3Cl)n2)cc1 | 0.27% (inactive)
48 | COc1ccccc1-c1nnc(SCC(=O)N2CC(C)CC(C)C2)o1 (centres undefined) | 3.31% (inactive)
49 | O=C1N=C(N2CCc3ccccc3C2)S/C1=C\c1ccc(O)cc1 | -0.01% (inactive)
50 | CC(=O)c1ccc(-c2cnc3c(NC=O)cc(-c4cccc(NS(C)(=O)=O)c4)cn23)cc1 | -2.27% (inactive)
51 | Cc1ccc2[nH]c(=O)c(COC(=O)c3ccccn3)cc2c1 | -0.35% (inactive)
52 | Cc1ccc(O/C=C2\OC(=O)c3ccccc32)cc1 | -0.57% (inactive)

Row | SMILES | activation
53 | CC1(Cc2cccc(C#N)c2)C(=O)Nc2ccc(-c3cccc(C(F)(F)F)c3)cc21 (centres undefined) | 11.2% (active)
54 | CC(=O)c1ccc(NC(=O)CCc2nnc3ccc(NCc4ccco4)nn23)cc1 | 3.69% (inactive)
55 | COc1ccc(OC)c(NC(=O)c2cnn(-c3ccccc3Cl)c2NC(=O)c2ccco2)c1 | 2.28% (inactive)
56 | Cc1cc(OCc2cc(C(=O)NCc3cc(C(C)C)no3)no2)cc(C)c1Cl | 8.34% (active)
57 | COc1ccccc1CNC(=O)c1ccc(N(C)S(=O)(=O)c2ccc(C)cc2)cc1 | 0.45% (inactive)
58 | Cc1ccc(C(=O)N2CCC(n3nccc3NC(=O)Nc3cccc(F)c3)CC2)cn1 | -1.64% (inactive)
59 | Cc1ccc(CC2(C)C(=O)Nc3ccc(OC(F)(F)F)cc32)cc1 (centres undefined) | -1% (inactive)
60 | Cc1cc(C)c2c(-n3cccc3)c(C(=O)NNS(=O)(=O)c3ccc(F)cc3)sc2n1 | -0.88% (inactive)
61 | Cc1ccc(C2C(C#N)C(C#N)N3CCCN23)cc1 (centres undefined) | 3.84% (inactive)
62 | COCc1cc(C)nc(Nc2cc(C)ccc2C)c1C#N | -0.89% (inactive)
63 | COc1ccc(N2C(=O)CNC2=S)cc1 | -3.02% (inactive)
64 | O=C(O)c1ccccc1N=N/C(=N/Nc1cc(S(=O)(=O)O)ccc1O)c1ccccc1 | -1.25% (inactive)
65 | Cc1ccc(-c2nnc(-n3nnc4ccccc43)c3ccccc23)cc1 | 3.17% (inactive)
66 | Cn1c(=O)n(C)c2cc(S(=O)(=O)N3CCCc4ccccc43)ccc21 | 7.64% (active)
67 | O=C(Cc1ccccc1)Nc1ccc(C(=O)Nc2ccccc2C(=O)O)cc1 | -0.24% (inactive)
68 | COc1ccc(CN2C(=O)CN=C2Nc2ccc(C)cc2C)cc1 | 2.67% (inactive)
69 | COc1ccc(-c2cc(C(F)(F)F)nc(S(C)(=O)=O)n2)cc1OC | 16.9% (active)
70 | CCN(C[C@H]1N[C@@](CC)(C(=O)OC)[C@H]2C(=O)N(Cc3ccccc3)C(=O)[C@@H]12)S(=O)(=O)c1ccc(C(F)(F)F)cc1 | 15.9% (active)
71 | COc1ccc(S(=O)(=O)NCCCCOc2ccc(Cl)cc2)cc1 | 1.56% (inactive)
72 | Cc1noc(C)c1NC(=O)Nc1ccc2c(c1)C(=O)N([C@H](C)CO)C[C@H](C)[C@@H](CN(C)S(=O)(=O)c1cn(C)cn1)O2 | 0.14% (inactive)
73 | COc1ccc(OC)c(S(=O)(=O)N(C)CC(=O)N2CCN(c3ccccc3)CC2)c1 | -1.26% (inactive)
74 | O=C(CNCCC1=CCCCC1)Nc1ccccc1N1CCCCCC1 | -0.31% (inactive)
75 | CCOc1cc(S(=O)(=O)NCc2ccc3c(c2)OCO3)ccc1F | 1.09% (inactive)
76 | Cc1[nH]c2ccccc2c1C(=O)C(C)Sc1nnc(C2CC2)o1 (centres undefined) | -0.9% (inactive)
77 | Cc1ccc(-c2ccc(CN3C(C(C)C)C(=O)N(Cc4cn(CCC5OCCO5)nn4)CCS3(=O)=O)cc2)cc1 (centres undefined) | -0.96% (inactive)
78 | COC(=O)CN(C(=S)Nc1ccc(Cl)cc1)C1CC(=O)N(c2ccc(OC)cc2)C1=O (centres undefined) | 1.91% (inactive)

Row | SMILES | activation
79 | COc1ccc(NC(=O)CSc2ccc(-c3ccco3)nn2)c(OC)c1 | 0.41% (inactive)
80 | C[C@H]1CN([C@@H](C)CO)C(=O)CCCn2cc(nn2)CO[C@@H]1CN(C)S(=O)(=O)c1ccc(-c2ccccc2)cc1 | -1.7% (inactive)
81 | CC1(Oc2ccccc2-c2ccno2)CCN(Cc2ccc(-c3ccccc3)o2)C1 (centres undefined) | 1.3% (inactive)
82 | COc1ccc(S(=O)(=O)N(C)C)cc1NC(=O)CSc1ncccn1 | 2.15% (inactive)
83 | Cc1noc(C)c1-c1ccc2ncnc(NC(C)c3ccco3)c2c1 (centres undefined) | 10.2% (active)
84 | COc1ccc(-c2cc(C(=O)N(C)Cc3ccc(OC)c(OC)c3OC)c3ccccc3n2)cc1OC | -6.82% (inactive)
85 | COc1ccc(Nc2oc(-c3ccccc3Cl)nc2C#N)cc1 | -4.29% (inactive)
86 | O=C(Nc1nnc(S(=O)(=O)N2CCCCCC2)s1)c1cccc(Br)c1 | 11% (active)
87 | COc1cccc2cc(/C(C)=N/NC(=O)c3ccco3)oc12 | 3.55% (inactive)
88 | CSc1nc(N)c(C#N)c(-c2ccccc2Cl)c1C#N | 16.1% (active)
89 | COc1ccc(NC(=O)CSc2nc(SC)ns2)c(OC)c1 | 7.6% (active)
90 | Cc1cccc(NC(=O)CN2CCCN(S(=O)(=O)c3ccc(Br)s3)CC2)c1 | 0.67% (inactive)
91 | COc1ccccc1N1CCN(C(=O)c2cc(-c3ccc(Br)cc3)on2)CC1 | 17.8% (active)
92 | Cc1cnc(C(=O)OCc2c(C)cc(C(C)(C)C)cc2C)cn1 | 1.56% (inactive)
93 | CC(OC(=O)CCC(=O)c1ccccc1)C(=O)Nc1ccc(F)cc1 (centres undefined) | 0.37% (inactive)
94 | CN(c1ccccc1)c1nc(N)c([N+](=O)[O-])c(NCc2ccco2)n1 | 6.64% (inactive)
95 | O=C(Nc1ccccc1N1CCCC1)c1ccc2ccccc2c1 | 1.86% (inactive)
96 | COc1cc(/C=C/C(=O)Nc2ccc(OC)c(S(=O)(=O)N3CCOCC3)c2)ccc1OCC#N | -0.85% (inactive)
97 | O=C(Nc1nnc(S(=O)(=O)N2CCOCC2)s1)c1cccc(Br)c1 | 3.61% (inactive)
98 | CCOC(=O)c1c(C)oc2cc(Br)c(OCC(N)=O)cc12 | -1.34% (inactive)
99 | CC(=O)N1c2ccc(S(=O)(=O)N3CCCC(C(=O)Nc4cccc(F)c4)C3)cc2CC1C (centres undefined) | 1.26% (inactive)
100 | COC(=O)[C@]1(Cc2ccccc2)N[C@H](CN(C)S(=O)(=O)c2ccc(F)cc2)[C@@H]2C(=O)N(Cc3ccccc3)C(=O)[C@@H]21 | -3.95% (inactive)
101 | Cc1nnc(SCCCn2c(N3CCCCC3)nc3c2c(=O)[nH]c(=O)n3C)s1 | 3.13% (inactive)
102 | CC[C@@]12C(=O)N(c3ccccc3)C(=O)N1[C@H](c1ccc(Br)cc1)[C@@H]1C(=O)N(C(C)(C)C)C(=O)[C@@H]12 | 15% (active)
103 | COC(=O)c1ccc(CSc2nc3ccccc3c(=O)n2-c2cccc(OC)c2)o1 | 10.1% (active)
104 | CCOc1ccc(NC(=S)N2CCCCCC2)cc1 | 1.3% (inactive)
